The list is not random: actives were taken first. Their share in the collection is about 5.4%.
Mdm2-MdmX inh: inhibitors of human Mdm2/MdmX interaction; O15151+Q00987; SaOS-2 split-luciferase Mdm2/MdmX complementation, luminescence; inhibition, % at 8 µM; 330,000 compounds, 3% hits; AID 485346;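 active = inhibition of at least 50% at 8 µM in the primary screen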
Target sequence (O15151 whole entry, looked up): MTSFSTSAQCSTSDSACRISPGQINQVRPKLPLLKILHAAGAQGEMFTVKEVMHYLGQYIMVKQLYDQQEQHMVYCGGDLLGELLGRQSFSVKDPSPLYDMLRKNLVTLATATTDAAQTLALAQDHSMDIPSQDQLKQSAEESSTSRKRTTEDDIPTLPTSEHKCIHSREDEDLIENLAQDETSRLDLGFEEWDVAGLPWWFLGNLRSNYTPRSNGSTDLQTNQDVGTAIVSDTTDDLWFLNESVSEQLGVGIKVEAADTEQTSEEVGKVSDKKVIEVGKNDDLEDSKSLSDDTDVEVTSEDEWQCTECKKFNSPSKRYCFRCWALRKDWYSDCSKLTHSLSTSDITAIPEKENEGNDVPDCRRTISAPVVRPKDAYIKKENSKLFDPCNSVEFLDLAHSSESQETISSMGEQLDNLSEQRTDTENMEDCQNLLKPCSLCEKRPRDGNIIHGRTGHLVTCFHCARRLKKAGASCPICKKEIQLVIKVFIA
Target sequence (Q00987 whole entry, looked up): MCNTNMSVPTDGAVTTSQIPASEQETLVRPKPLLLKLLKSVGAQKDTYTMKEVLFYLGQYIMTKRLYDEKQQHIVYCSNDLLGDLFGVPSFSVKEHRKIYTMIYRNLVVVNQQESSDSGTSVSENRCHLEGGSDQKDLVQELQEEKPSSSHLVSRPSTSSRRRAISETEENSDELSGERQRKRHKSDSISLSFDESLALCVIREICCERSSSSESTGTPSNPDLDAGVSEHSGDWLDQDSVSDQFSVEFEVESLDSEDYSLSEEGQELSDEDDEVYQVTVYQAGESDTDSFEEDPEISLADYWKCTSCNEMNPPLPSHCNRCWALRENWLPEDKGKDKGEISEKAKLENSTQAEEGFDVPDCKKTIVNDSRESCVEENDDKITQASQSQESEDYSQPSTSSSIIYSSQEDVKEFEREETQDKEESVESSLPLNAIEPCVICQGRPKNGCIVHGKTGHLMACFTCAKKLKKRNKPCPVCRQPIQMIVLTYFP
Calb FLC: C. albicans growth modulation with fluconazole; C. albicans CaCi-2 (fluconazole-resistant clinical isolate) + fluconazole, Alamar Blue growth, 48 h; growth inhibition, % (test concentration not listed); 300,000 compounds, 0.57% hits;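 active = growth inhibition above about 58% in most replicates, limit read from the data, passing the limit was not always enough; inconclusive = exactly half the replicates above a set limit; inactive = most replicates below a set limit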;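 also: all wells also contain fluconazole at 8 µg/ml as a sub-toxic cotreatment; 0% = median of DMSO wells and 100% = median of geldanamycin control wells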
SKKanGAS inh: blocks kanamycin growth of S. pyogenes SKKanGAS strain | inhibition, % at 7.5 µM | AID 1662 | 300,000 compounds, 1.3% hits | BacTiter-Glo, 6 h;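 active = mean replicate score, as percent of positive control median, at least 50; inconclusive = mean below 50 but one replicate at or above 50; inactive = mean and every replicate below 50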;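 also: strain carries kanamycin resistance gene driven by streptokinase promoter and grows in 40 µg/ml kanamycin; loss of luminescence reflects streptokinase promoter inhibition or plain growth inhibition; 0% = median of DMSO wells and 100% = positive control at its reference dose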
MPTP block: blocks calcium-induced mitochondrial swelling; isolated mouse mitochondria, Ca2+ swelling absorbance, 30 min; inhibition, % at 10 µM; 360,000 compounds, 1.4% hits;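 active = inhibition of 50% or more, scaled per plate between neutral and stimulator controls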;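 also: 0% = DMSO wells given calcium and 100% = 1 mM EGTA wells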
CSC inhib: blocks cancer stem cells; inhibition, % at 7.5 µM; cancer stem cell-like cells viability, luminescence; 300,000 compounds, 1.1% hits; in the data active = inhibition above about 75%; inconclusive = no clear call, values can overlap the other calls; tested in HMLE shEcad cells
Beta cell apopt: blocks beta cell apoptosis; INS-1E cytokine-induced death, ATP luminescence, 48 h; percent of positive-control rescue, neutral wells zero; 300,000 compounds, 0.8% hits; protection from apoptosis, % (concentration not given with the values); AID 435005;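 active = Every replicate reaches about 75%, or at least half do and their mean reaches it too, limit read from the data; inconclusive = At least half of replicates reach the limit but their mean does not; inactive = Under half of replicates reach the limit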;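 also: 0% = cytokine-treated negative control wells and 100% = positive control rescue; higher means more ATP so stronger rescue from cytokine killing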
Mdm2-MdmX conf: confirmation of human Mdm2/MdmX interaction inhibitors; shares compounds with Mdm2-MdmX inh; Mdm2-MdmX binding, luminescent assay; inhibition, % at 8 µM; 10,000 compounds, 55% hits; in the data active = inhibition above about 40%
FLuc counter: inhibits full-length luciferase, flagging false Mdm2/MdmX hits; inhibition, % at 8 µM; shares compounds with Mdm2-MdmX inh; AID 504607; 6,200 compounds, 77% hits; SaOS-2 full-length luciferase counterscreen, luminescence;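 active = mean inhibition at 8 µM reaching about 37%, which flags the compound as non-specific, limit read from the data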;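 also: p53-null SaOS-2 cells with luciferase driven by a doxycycline-inducible promoter; compound on cells about two nights before reading with doxycycline added after day one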
Starred values were filed as active, the others as inactive; ? = inconclusive; . = no result shown.

SMILES | Mdm2-MdmX inh | Calb FLC | SKKanGAS inh | MPTP block | CSC inhib | Beta cell apopt | Mdm2-MdmX conf | FLuc counter
Cc1cccc(COC(=O)CCCNC(=O)c2ccc(Cl)cc2)c1 | -13 | . | . | 0 | -2 | -2 | . | .
C/C(=N\Nc1cc(N2CCOCC2)ncn1)c1ccccc1 | -38 | 7 | -9 | 2 | -12 | -4 | . | .
CN1CCN(c2nc(-c3ccc(C(C)(C)C)cc3)nc3ccccc23)CC1 | 50* | 13 | 22 | 0 | 38 | 6 | 48* | 173*
CC(C)[C@H](CO)N(Cc1cccc(F)c1)c1nc(Nc2cccc(Cl)c2)c2ncn(C(C)C)c2n1 | 55* | 9 | 36 | -1 | 71 | 23 | 5 | .
O=C1C2C(c3ccccc3)CC=CC2[C@H](c2ccc(C(F)(F)F)cc2)N1Cc1ccccc1 (stereo partly specified) | 79* | 23 | 25 | -1 | ? | 21 | 43* | 63*
Cc1ccc(S(=O)(=O)CCC(=O)Nc2nc(-c3ccncc3)cs2)cc1 | 88* | ? | 0 | -2 | -7 | -18 | 58* | 37*
Cc1cc(Br)ccc1NC(=O)CCSc1ccccc1 | -15 | 10 | -3 | 7 | 1 | -9 | . | .
CCCNC(=O)c1ccc2c(=O)c(O)c(-c3ccc(F)cc3)[nH]c2c1 | 69* | 89* | 2 | 4 | 4 | 14 | 19 | .
COc1ccc(NC(=O)Nc2cnccn2)cc1 | -1 | -8 | -8 | 1 | 2 | -2 | . | .
COc1cccc(-c2nnc3sc(C4CCCCC4)nn23)c1 | 85* | 5 | 8 | 13 | 13 | -12 | 78* | 25
O=C(Nc1cccc(S(=O)(=O)N2CCCC2)c1)c1cc(=O)[nH]c2ccccc12 | 17 | . | . | 1 | . | -4 | . | .
COc1ccc(C(=O)Nc2ccc(Br)cc2F)cc1S(=O)(=O)N1CCCC1 | 19 | . | . | 0 | . | . | . | .
CC1CCCN(S(=O)(=O)c2ccc(S(=O)(=O)NC(C)c3cccs3)cc2)C1 (stereo unspecified) | 28 | . | . | 1 | 9 | -5 | . | .
CC(C)C[C@H](NC(=O)c1nc[nH]c1C(=O)N[C@@H](CC(C)C)C(=O)OC(C)(C)C)C(=O)OCc1ccccc1 | 64* | 14 | 58* | . | 46 | ? | -11 | .
O=C(NNC1=C(C(=O)C(F)(F)F)CCC1)c1ccccc1Cl | 7 | 6 | 16 | -14 | 56 | 9 | . | .
NNc1nc2c(-c3cccc(C(F)(F)F)c3)nnn2c2ccccc12 | 56* | 12 | 15 | 1 | 50 | 26 | 22 | .
COc1ccc(-c2cc(C(F)(F)F)nc(-n3ccnc3C)n2)cc1 | 55* | 1 | -7 | -2 | 7 | -3 | 36 | .
COc1ccc(OCc2cccc(C(=O)Nn3cc([N+](=O)[O-])cn3)c2)cc1 | 79* | ? | 3 | 18 | 42 | 9 | 71* | 4
CC(NCc1ccc(-c2ccccc2)cc1)C(O)c1ccccc1 (stereo unspecified) | 82* | 1 | 4 | 5 | 63 | 8 | 63* | 64*
COc1ccc(/C=C/C(=O)Nc2ccc3nc4n(c(=O)c3c2)CCCC4)cc1 | 70* | 4 | 16 | 2 | 56 | 1 | 3 | .
O=C(NCC1CCCO1)C(=Cc1cccc([N+](=O)[O-])c1)C(=O)NCC1CCCO1 (stereo unspecified) | 65* | -17 | 5 | 0 | 7 | -23 | 35 | 45*
CCOc1ccc(-c2nc(N)ncc2-c2ccccc2)c(O)c1 | 50* | ? | -12 | 1 | -4 | -1 | 25 | .
COc1ccc(OCCSc2nc(N)cc(N)n2)cc1 | -81 | 7 | 5 | -1 | -9 | 9 | . | .
Cc1ccc(-c2nn(-c3ccccc3)cc2NC(=O)CCl)cc1 | 66* | -26 | -4 | 2 | 28 | -2 | 7 | .
COCCn1c(-c2ccc(NC(C)=O)cc2)nc2c1c(=O)[nH]c(=O)n2CC(C)C | 5 | 9 | -3 | 1 | 14 | -5 | . | .
SMILES | Mdm2-MdmX inh | Calb FLC | SKKanGAS inh | MPTP block | CSC inhib | Beta cell apopt | Mdm2-MdmX conf | FLuc counter
CCCSc1nnc(Sc2nnnn2-c2ccccc2)s1 | 66* | 18 | 3 | 0 | 53 | . | 64* | 56*
CCOc1ccc2[nH]c3c(c2c1)CNCC3 | -1 | 3 | 1 | 2 | -13 | -5 | . | .
COc1ccc(OCCCn2cc(/C=C3/C(=N)N4C=C(C)SC4=NC3=O)c3ccccc32)cc1 | 65* | 2 | 35 | 1 | 10 | 11 | 71* | 69*
COc1ccc(F)cc1CSc1nnnn1-c1ccc(O)cc1 | 19 | -2 | 0 | 2 | 22 | . | . | .
CCCN(CC(=O)Nc1ccccc1C)C(=O)c1nn(CC)c(=O)c2ccccc12 | 22 | . | . | 2 | . | 0 | . | .
CC12CCC(C)(c3nc4ccccc4nc31)C2(C)C | 34 | 0 | 2 | -2 | 66 | -3 | . | .
CC(C)CCNc1nnnc2c1sc1nc(N3CCOCC3)c3c(c12)CC(C)(C)SC3 | 51* | 17 | 11 | -1 | 55 | 9 | 6 | .
COc1ccc(N2C(=O)c3cc4ccccc4cc3C2=O)cc1 | 16 | -1 | -8 | 2 | 0 | -8 | . | .
O=C(COC(=O)c1cc(-c2ccccc2)nc2ccccc12)NC1CC1 | -17 | . | . | 1 | -13 | 3 | . | .
O=C(CCl)Nc1cc2[nH]c(=O)[nH]c2cc1Br | 94* | -5 | -3 | -1 | 20 | -2 | 74* | 60*
Cc1cc2cc3c(=O)[nH]c(=O)[nH]c3nc2cc1C | 53* | -7 | -1 | . | 12 | 2 | 17 | .
COc1cccc(/C=N/NC(=S)Nc2cccnc2)c1 | 2 | 24 | -21 | 1 | 5 | 1 | . | .
CC(=O)C12CCCCC1CC1[C@@H]3CC(C)C4=CC(=O)CC[C@]4(C)C3CC[C@@]12C (stereo partly specified) | 56* | -3 | 5 | 0 | . | . | 6 | .
Cc1ccc(NCc2ccc(O)c3ncccc23)cc1 | 76* | 64* | 12 | 3 | 18 | 2 | 71* | 66*

Bioassay records from PubChem BioAssay.
